Tb PYK inh: inhibitors of Trypanosoma brucei pyruvate kinase; Q57TT1; AID 624173; Potency, µM (series often up to 76.8 µM), without a hit: at the top dose activity, negative = inhibition, most hits filed as inhibitors; 410,000 tested, 0.12% active; TbPYK enzyme, Kinase-Glo Plus ATP luminescence, 45 min; note: potency is the fitted concentration of half-maximal effect; nearly all actives have a fitted effect of over 50% in size
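Assay buffer: 50 mM TEA pH 7.2, 100 mM KCl, 10 mM MgCl2, 0.05% BSA, 0.01% Tween-20. Pyruvate kinase from T. brucei plus substrate met compound, then ADP (130 uM final). Luminescence was read post 45 min RT.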
HCMV antiviral: human cytomegalovirus inhibition | HFF cells, HCMV-luciferase reporter, 72 h; active compounds read low | activity change, negative = inhibition, % at 57.5 µM | 410,000 tested, 4.5% active; in the data active = activity change below about -60%; inconclusive = no clear call, values can overlap the other calls; inactive = above about -39%
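HFF cells seeded 16 h at 37C, treated with compounds, infected with luciferase-reporter HCMV at MOI 1 PFU/cell; luciferase read at 72 h post infection, normalized to buffer-only and Salinomycin controls.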
RE007 growth inh: less growth of the S. pombe RE007 Vpr strain; S. pombe RE007 Vpr strain, BacTiter-Glo ATP luminescence, 24 h; Potency, µM (titrated, usually from 92.2 µM), inactives show top-dose activity change, negative = less growth, hits mostly inhibitors; 360,000 tested, 0.21% active; AID 651644; active = well fitted falling curve with a large enough effect; inconclusive = small, poorly fitted or top-dose-only effect; inactive = no such curve, though single readings can be large or run the other way; note: potency is the fitted concentration of half-maximal effect; nearly all actives have a fitted effect of over 50% in size
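Fission yeast strain RE007, carrying one chromosomally integrated HIV-1 vpr copy, was seeded at OD 0.01 in PMG+AL medium with 23 nL pinned compound. After 24 h at 30 °C and 99% humidity, viability was read by BacTiter-Glo luminescence.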
Giardia FBPA inh: Giardia lamblia aldolase inhibition. A8B2U2. purified Giardia FBPA. Potency, µM (series often up to 59.6 µM), inactives show at the highest dose activity, negative = inhibition, most hits filed as inhibitors. 290,000 tested, 0.71% active; note: potency is the fitted concentration of half-maximal effect; nearly all actives have a fitted effect of over 55% in size
Target sequence (A8B2U2 whole entry, looked up): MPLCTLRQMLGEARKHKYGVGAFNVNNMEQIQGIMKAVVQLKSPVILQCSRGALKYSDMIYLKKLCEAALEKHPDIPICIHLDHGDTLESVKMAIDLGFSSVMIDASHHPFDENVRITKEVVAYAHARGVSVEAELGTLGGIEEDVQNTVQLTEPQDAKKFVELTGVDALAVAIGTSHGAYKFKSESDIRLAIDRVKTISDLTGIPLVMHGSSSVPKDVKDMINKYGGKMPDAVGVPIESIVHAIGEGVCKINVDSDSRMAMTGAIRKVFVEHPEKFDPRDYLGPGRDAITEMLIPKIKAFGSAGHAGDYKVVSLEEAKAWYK
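40 nM FBPA preincubated 10 min at RT with compound (up to 57.5 uM final), then substrate plus GAPDH/TPI/NAD/arsenate coupling and diaphorase/resazurin added. Fluorescence read after 20 min at RT, 525/598 nm.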
Sm TGR inh: blocks Schistosoma mansoni thioredoxin glutathione reductase; AID 485364; purified TGR, DTNB reduction, TNB absorbance 405 nm; Potency, µM (series often up to 114 µM), for inactives: at the highest dose activity change, negative = inhibition, hits mostly inhibitors; Q962Y6; 360,000 tested, 3% active; note: potency is the fitted concentration of half-maximal effect; nearly all actives have a fitted effect of over 60% in size
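First, TGR (20 nM dispensed) and NADPH were mixed with compound. Second, a 15 min room-temperature incubation followed. Third, further NADPH and then DTNB were added to start the reaction. Finally, TNB absorbance was monitored kinetically.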
FMDV antiviral: blocks foot and mouth disease virus; 410,000 tested, 1.2% active; FMDV antiviral cell-based qHTS; Potency, µM (top dose mostly 57.9 µM), for inactives: top-dose activity change, negative = inhibition, usual class: inhibitors; calls by dose curve; tested in HEK293T cells; note: read-out not given here; potency is the fitted concentration of half-maximal effect; nearly all actives have a fitted effect of over 45% in size
* hit, by the source's call; [ ] = remark or other dose. Sampled rows, rich in hits. Any-hit rate of the full collection: about 7.7%. Unless noted, calls come from the whole dose curve; as a rule, active = well fitted curve in the direction sought with a large enough effect; inconclusive = small, poorly fitted or top-dose-only effect, or another doubt; inactive = no such curve, though single readings can be large; an effect the other way counts as inactive or inconclusive. % is set by controls: 0 for no effect and ±100 for the full control effect.

CC1CCN(Cc2c(C(=O)N/N=C/c3cc(Cl)ccc3O)nnn2-c2nonc2N)CC1 was read as Tb PYK inh -9.0%, HCMV antiviral -100.0*, RE007 growth inh -4.4%, Giardia FBPA inh 7.1%, Sm TGR inh -1.0% and FMDV antiviral -15.3%.
For COCC(=O)Nc1cc(C(=O)N2CC3CCC2C3)c2c(c1)nc(-c1ccncc1)n2C (stereo not given) the results were FMDV antiviral -2.7%.
For CCc1cccc(NC(=O)c2ccc3c(c2)N(Cc2cccc(Cl)c2)C(=O)c2ccccc2S3=O)c1 (stereo not given) the results were Tb PYK inh -10.8%, HCMV antiviral -7.5, Sm TGR inh 14.9% and FMDV antiviral -15.7%.
For CCOC(=O)c1c(C)oc2c1c(C(c1cccnc1)N1CCN(C)CC1)c(O)c1ccccc12 (stereo not given) the results were Giardia FBPA inh inconclusive and Sm TGR inh 0.562µM*.
NC(=O)N/N=C/c1c(Sc2nnnn2-c2ccccc2)nc2ccccn2c1=O was read as Tb PYK inh -0.7%, HCMV antiviral -72.8*, RE007 growth inh 8.0%, Giardia FBPA inh 5.9%, Sm TGR inh 3.98µM* and FMDV antiviral inconclusive.
Screening COCCOC(=O)c1[nH]c2c(c1C)C(=O)CC(c1cc(OC)ccc1OC)C2 (stereo not given) returned Tb PYK inh -2.4%, HCMV antiviral 3.9, RE007 growth inh -17.0%, Giardia FBPA inh 0.3%, Sm TGR inh -0.3% and FMDV antiviral -9.3%.
For O=S(=O)(NC1CC1)c1ccc(S(=O)(=O)N2CCCC(c3nc(-c4cccnc4)no3)C2)cc1 (stereo not given) the results were Tb PYK inh -5.1%, HCMV antiviral -66.3*, RE007 growth inh 14.3%, Giardia FBPA inh 1.0%, Sm TGR inh 0.6% and FMDV antiviral inconclusive.
For COc1ccc(NC(=O)Cc2ccc(Cl)cc2)cc1NC(=O)c1ccco1 the results were Tb PYK inh 4.7%, HCMV antiviral -85.9*, RE007 growth inh -10.8%, Giardia FBPA inh 2.9%, Sm TGR inh -1.5% and FMDV antiviral -25.6%.
Screening CC(=O)OCC(NC(=O)C(C)NC(=O)OC(C)(C)C)C1OC(n2ccc(=O)[nH]c2=O)C(OC(C)=O)C1OC(C)=O (stereo not given) returned Giardia FBPA inh -1.0%.
For CC(C)(C)c1nnc(N/N=C/c2ccccc2)n(N)c1=O the results were Tb PYK inh -5.7%, HCMV antiviral -7.9, Giardia FBPA inh -0.3%, Sm TGR inh 8.2% and FMDV antiviral -25.0%.
Screening CCN(c1ccccc1)c1cc2ccccc2c(=O)[nH]1 returned Tb PYK inh -11.4%, HCMV antiviral -64.2*, RE007 growth inh 3.0%, Giardia FBPA inh inconclusive, Sm TGR inh -10.2% and FMDV antiviral 2.1%.
c1ccc(-n2cnc3cc(NCc4cccs4)ccc32)cc1 was read as Tb PYK inh -12.8%, HCMV antiviral inconclusive, RE007 growth inh -12.1%, Giardia FBPA inh -6.7%, Sm TGR inh -9.3% and FMDV antiviral inconclusive.
COc1cc(NC(=O)c2cnn(-c3cccc(F)c3)c2C2CCNCC2)cc(OC)c1OC was read as Tb PYK inh -4.4%, HCMV antiviral 16.0, Sm TGR inh 1.4% and FMDV antiviral -14.0%.
Screening CC(=O)Nc1ccc(NC(=O)C(C)OC(=O)c2ccc(S(=O)(=O)N3CCCCCC3)cc2)cc1 (stereo not given) returned Tb PYK inh 4.5%, HCMV antiviral -71.9*, RE007 growth inh 4.7% and FMDV antiviral 2.1%.
Screening OCC1O[C@H](O[C@H]2C(O)C(O)C(O)O[C@@H]2CO)C(O)C(O)C1O (stereo not given in full) returned Tb PYK inh 9.2% and Giardia FBPA inh 1.4%.
CCOC(=O)c1ccc(N2C(=O)c3n[nH]c(C)c3C2c2cccc(Br)c2)cc1 (stereo not given) was read as Tb PYK inh 5.6%, HCMV antiviral -32.5, Sm TGR inh -9.6% and FMDV antiviral -28.6%.
O=C(NNc1c([N+](=O)[O-])cc(C(F)(F)F)cc1[N+](=O)[O-])c1ccco1 was read as Tb PYK inh inconclusive, HCMV antiviral -11.4, RE007 growth inh inconclusive, Sm TGR inh -7.2% and FMDV antiviral 31.6µM*.
`COC(=O)c1c(NC(=O)c2nc(SCc3cccc(C)c3)ncc2Cl)sc2c1CCCC2` gave Tb PYK inh -2.0%, HCMV antiviral -3.6, Sm TGR inh 0.5% and FMDV antiviral -1.3%.
`COc1ccc(NC(=O)CN(Cc2ccccc2)S(=O)(=O)c2ccc(C)cc2)cc1Cl` gave Tb PYK inh 3.6%, HCMV antiviral -13.9, Sm TGR inh -8.8% and FMDV antiviral inconclusive.
CC1(C)CC(N2CCN(Cc3ccccc3)CC2)=CC(=[N+]2CCCCC2)C1 was read as Tb PYK inh inconclusive, HCMV antiviral active, RE007 growth inh -21.0%, Giardia FBPA inh -3.0%, Sm TGR inh -21.9% and FMDV antiviral inconclusive.
For O=C(NC1CCN(Cc2ccccc2)CC1)c1ccccc1OCc1ccccc1Cl the results were Tb PYK inh 1.6%, HCMV antiviral -62.7*, RE007 growth inh 3.7%, Sm TGR inh 8.6% and FMDV antiviral -29.2%.
O=C1CC(C(=O)Nc2ccc(F)cc2)n2cnnc2N1 (stereo not given) was read as Tb PYK inh 0.1%, HCMV antiviral -71.2*, RE007 growth inh 1.3%, Giardia FBPA inh 0.9%, Sm TGR inh -12.1% and FMDV antiviral -7.5%.
Screening CCOC(=O)c1cnc2ccc(OC)cc2c1Nc1ccc(OCc2ccccc2Cl)cc1 returned Tb PYK inh 3.3%, HCMV antiviral -30.4, Sm TGR inh -7.5% and FMDV antiviral inconclusive.
Screening CC(=O)Nc1nc(-c2ccc([N+](=O)[O-])cc2)cs1 returned Tb PYK inh 0.4%, HCMV antiviral -84.8*, RE007 growth inh -3.2%, Giardia FBPA inh -2.5%, Sm TGR inh 4.5% and FMDV antiviral 7.3%.
For Cn1cc(C(=O)C(F)(F)F)c2ccccc21 the results were Tb PYK inh 1.3%, HCMV antiviral 66.9, RE007 growth inh -23.8%, Giardia FBPA inh 3.5%, Sm TGR inh 16.7% and FMDV antiviral -9.6%.
O=[N+]([O-])c1ccc(C[n+]2cccc3ccc4cccnc4c32)cc1 was read as Tb PYK inh inconclusive, HCMV antiviral -96.4*, RE007 growth inh inconclusive, Giardia FBPA inh inconclusive, Sm TGR inh 0.0% and FMDV antiviral -17.0%.
CC(C)c1ccc(C2=CC(c3cccc(Cl)c3)n3c(nc4ccccc43)N2)cc1 (stereo not given) was read as Tb PYK inh 2.6%, HCMV antiviral -63.2*, Sm TGR inh -3.1% and FMDV antiviral -75.2%.
`CSc1ccccc1NC(=O)CCS(=O)(=O)c1nc(-c2ccc3c(c2)OCO3)cc(C(F)(F)F)n1` gave Tb PYK inh inconclusive, HCMV antiviral -16.8, Sm TGR inh -23.9% and FMDV antiviral inconclusive.
For CN(C)c1nc(CN2CCCCC2c2cccnc2)nc2ccccc12 (stereo not given) the results were FMDV antiviral -14.1%.
